# Results from PubChem BioAssay (NCATS).
# Results filed as inconclusive are left out. A call without a number means that no potency is given here. Unmarked numbers belong to inactive results. The source made the active and inactive calls. Calls come from the whole dose curve; as a rule, active = well fitted curve in the direction sought with a large enough effect; inconclusive = small, poorly fitted or top-dose-only effect, or another doubt; inactive = no such curve, though single readings can be large; an effect the other way counts as inactive or inconclusive.
# Experiments:
# [1] = biological target: Rap guanine nucleotide exchange factor 3 (Homo sapiens) (UniProt O95398); experiment: Confirmatory qHTS for antagonist of cAMP-regulated guanine nucleotide exchange factor 3 (EPAC1) (AID 1645880); conditions: EPAC1 Rap1B-BODIPY-GDP exchange, fluorescence; activity, negative = inhibition: at 115 µM (top of the series); note: nearly all actives have a fitted effect of over 55% in size; note: potency is the fitted concentration of half-maximal effect
# Chain of Rap guanine nucleotide exchange factor 3 (Homo sapiens) (O95398 whole entry, looked up): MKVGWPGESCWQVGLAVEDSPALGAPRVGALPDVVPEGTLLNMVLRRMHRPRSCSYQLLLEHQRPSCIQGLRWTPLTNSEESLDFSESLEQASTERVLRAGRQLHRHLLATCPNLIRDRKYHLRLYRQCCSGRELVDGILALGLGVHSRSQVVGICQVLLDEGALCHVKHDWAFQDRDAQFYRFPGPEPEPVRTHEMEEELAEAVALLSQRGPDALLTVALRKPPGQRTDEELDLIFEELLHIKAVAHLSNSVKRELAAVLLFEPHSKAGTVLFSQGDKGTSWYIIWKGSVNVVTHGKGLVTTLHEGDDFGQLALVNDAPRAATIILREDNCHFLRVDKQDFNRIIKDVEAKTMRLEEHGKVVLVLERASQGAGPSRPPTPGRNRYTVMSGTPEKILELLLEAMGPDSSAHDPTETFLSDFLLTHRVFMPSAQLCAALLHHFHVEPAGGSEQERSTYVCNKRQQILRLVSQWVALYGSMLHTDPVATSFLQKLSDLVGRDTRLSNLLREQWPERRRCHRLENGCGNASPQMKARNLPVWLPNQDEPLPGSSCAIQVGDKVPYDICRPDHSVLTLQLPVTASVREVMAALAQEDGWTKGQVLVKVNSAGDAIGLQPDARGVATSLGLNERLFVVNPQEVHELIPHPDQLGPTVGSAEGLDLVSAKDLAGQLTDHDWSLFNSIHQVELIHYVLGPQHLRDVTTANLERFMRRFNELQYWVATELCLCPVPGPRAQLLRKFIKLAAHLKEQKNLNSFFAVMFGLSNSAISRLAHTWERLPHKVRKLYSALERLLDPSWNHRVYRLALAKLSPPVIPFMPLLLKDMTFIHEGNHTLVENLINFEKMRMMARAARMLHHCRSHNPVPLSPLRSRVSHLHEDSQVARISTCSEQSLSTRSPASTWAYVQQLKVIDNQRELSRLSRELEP
# Outline: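 Released BODIPY-GDP fluoresces less than Rap1-bound BODIPY-GDP; the signal is followed at 480/540 nm at 5-min intervals over 30 min, after 5 min at room temperature. Reactions contain 100 nM EPAC1, 250 nM RAP1B-BODIPY-GDP and 50 uM GDP; results are normalized to ATA and DMSO.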
# [2] = biological target: Rap guanine nucleotide exchange factor 3 (Homo sapiens) (UniProt O95398); experiment: Confirmatory qHTS for agonist of cAMP-regulated guanine nucleotide exchange factor 3 (EPAC1) (AID 1645881); note: nearly all actives have a fitted effect of over 75% in size; note: potency is the fitted concentration of half-maximal effect;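 for activation: EPAC1 catalysed release of BODIPY-GDP from Rap1B seen as fluorescence loss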
# [3] = biological target: Rap guanine nucleotide exchange factor 3 (Homo sapiens) (UniProt O95398); experiment: Counterscreen qHTS for agonist of cAMP-regulated guanine nucleotide exchange factor 3 (EPAC1) (AID 1645889); note: nearly all actives have a fitted effect of over 40% in size; note: potency is the fitted concentration of half-maximal effect
# Outline: (§1)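 Measured: fluorescence of BODIPY-GDP bound to Rap1B, which falls as exchange proceeds. Conditions include 50 uM competing GDP, 5 and 30 min reads, and a later cAMP challenge for antagonist detection.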
# [4] = biological target: Rap guanine nucleotide exchange factor 4 (Homo sapiens) (UniProt Q8WZA2); experiment: Confirmatory qHTS for agonist of cAMP-regulated guanine nucleotide exchange factor 4 (EPAC2) (AID 1645884);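 note: nucleotide exchange releases bodipy-GDP from Rap1 and this lowers its fluorescence; nearly all actives have a fitted effect of over 65% in size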; note: potency is the fitted concentration of half-maximal effect
# Chain of Rap guanine nucleotide exchange factor 4 (Homo sapiens) (Q8WZA2 whole entry, looked up): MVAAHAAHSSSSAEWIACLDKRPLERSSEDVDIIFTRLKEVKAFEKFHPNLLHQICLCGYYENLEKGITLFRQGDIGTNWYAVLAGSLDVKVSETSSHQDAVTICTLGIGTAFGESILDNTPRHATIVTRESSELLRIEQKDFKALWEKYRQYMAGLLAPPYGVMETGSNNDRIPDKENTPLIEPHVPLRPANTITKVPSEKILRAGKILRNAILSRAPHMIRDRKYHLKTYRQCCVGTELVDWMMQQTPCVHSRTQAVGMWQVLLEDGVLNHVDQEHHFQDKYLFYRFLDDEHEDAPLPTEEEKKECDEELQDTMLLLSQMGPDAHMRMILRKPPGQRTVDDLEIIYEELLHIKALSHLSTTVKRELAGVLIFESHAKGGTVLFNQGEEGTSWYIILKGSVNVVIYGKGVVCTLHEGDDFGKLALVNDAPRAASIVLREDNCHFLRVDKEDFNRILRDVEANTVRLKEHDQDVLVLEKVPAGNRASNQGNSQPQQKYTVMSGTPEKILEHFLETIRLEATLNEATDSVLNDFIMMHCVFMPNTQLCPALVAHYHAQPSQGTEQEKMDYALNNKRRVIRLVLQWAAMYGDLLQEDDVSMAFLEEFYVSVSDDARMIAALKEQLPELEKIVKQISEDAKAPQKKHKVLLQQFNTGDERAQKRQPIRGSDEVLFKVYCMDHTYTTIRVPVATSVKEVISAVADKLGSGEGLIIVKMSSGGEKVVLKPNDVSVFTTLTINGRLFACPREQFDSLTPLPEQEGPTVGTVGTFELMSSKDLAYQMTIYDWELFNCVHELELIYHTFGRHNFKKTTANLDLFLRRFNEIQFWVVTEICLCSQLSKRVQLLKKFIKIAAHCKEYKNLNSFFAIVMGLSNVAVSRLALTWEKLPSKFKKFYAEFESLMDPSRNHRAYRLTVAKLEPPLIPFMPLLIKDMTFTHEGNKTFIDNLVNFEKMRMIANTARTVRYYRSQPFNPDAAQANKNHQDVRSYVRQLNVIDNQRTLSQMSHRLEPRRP
# [5] = biological target: Rap guanine nucleotide exchange factor 4 (Homo sapiens) (UniProt Q8WZA2); experiment: Confirmatory qHTS for antagonist of cAMP-regulated guanine nucleotide exchange factor 4 (EPAC2) (AID 1645885); note: nearly all actives have a fitted effect of over 25% in size; note: potency is the fitted concentration of half-maximal effect
# [6] = biological target: Rap guanine nucleotide exchange factor 3 (Homo sapiens) (UniProt O95398); experiment: Counterscreen qHTS for antagonist of cAMP-regulated guanine nucleotide exchange factor 3 (EPAC1) (AID 1645888)
# Outline: as §1
smiles,measurement,setting,value
Cc1cc2nc3c(=O)n(C)c(=O)n(C)c3nc2cc1N=CN(C)C,Potency,[1],inactive
same,Potency,[2],50.1 µM (active)
same,Potency,[3],44.7 µM (active)
COC(=O)c1cc(C(=O)c2ccc(Cl)cc2)n2c(=O)/c(=C\N(C)C)sc12,Potency,[1],inactive
same,Potency,[4],100 µM (active)
same,Potency,[5],inactive
Fc1cc(F)cc(-c2c(-c3ccccc3)ncc3ccc(F)cc23)c1,Potency,[1],inactive
same,Potency,[2],inactive
same,Potency,[3],inactive
Cc1ccc(Nc2cc(C)nc3c(C)ccc([N+](=O)[O-])c23)cc1,Potency,[1],inactive
same,activation,[4],"6.25% [at 17.1 µM, percent relative to cAMP agonist control]"
same,Potency,[5],inactive
same,"activity change, negative = inhibition",[6],4.53% [at 30.8 µM]
CCCC[C@@H]1C=C(C(=O)O)[C@H](c2ccc(Cl)c(Cl)c2)N1S(=O)(=O)c1ccc(C)cc1,Potency,[1],84.9 µM (active)
same,Potency,[2],inactive
same,Potency,[3],inactive
O=C(NCc1ccco1)c1ccc(Cn2c(=S)[nH]c3ccccc3c2=O)cc1,Potency,[1],inactive
same,Potency,[4],inactive
same,Potency,[5],0.953 µM (active)
same,Potency,[6],inactive
Cc1cccc(C(C)C)c1-n1nnnc1-c1ccccc1,Potency,[1],inactive
same,activation,[4],"6.22% [at 17.1 µM, percent relative to cAMP agonist control]"
same,Potency,[5],3.01 µM (active)
same,"activity change, negative = inhibition",[6],-11.8% [at 30.8 µM]
COc1ccccc1-c1oc2ccccc2c1-c1ccc2c(c1)OCO2,Potency,[1],inactive
same,Potency,[2],inactive
same,Potency,[3],inactive
O=c1[nH]c2ccccc2nc1/C=C(\O)c1cccs1,Potency,[1],inactive
same,activation,[4],"1.73% [at 17.1 µM, percent relative to cAMP agonist control]"
same,Potency,[5],inactive
same,"activity change, negative = inhibition",[6],-7.08% [at 30.8 µM]
Cc1ccc(S(=O)(=O)N2[C@@H](c3ccc(C(C)(C)C)cc3)C(C(=O)O)=CC[C@H]2c2ccc(Cl)cc2)cc1,Potency,[1],33.8 µM (active)
same,Potency,[2],inactive
same,Potency,[3],inactive
CCOC(=O)C1Oc2ccccc2C(c2ccc(C)cc2)=C1C(=O)OC (stereo unspecified),Potency,[1],inactive
same,Potency,[2],inactive
same,Potency,[3],inactive
O=C1CSC(c2ccc(Cl)c(Cl)c2)N1c1nccs1 (stereo unspecified),Potency,[1],inactive
same,Potency,[4],inactive
Cn1c(=O)c(C#N)c(-c2ccc(F)cc2)c2cc(C(=O)c3cc(Cl)cc(Cl)c3O)cnc21,Potency,[1],inactive
same,Potency,[4],inactive
